Source: PubChem BioAssay (NCI)
Compounds without any hit were thinned out: in the full panel of roughly 83,000, 20% have a hit.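 Note: values are percent growth. 100 is the growth of untreated cells, values between 100 and 0 indicate rising inhibition; between -100 and 0 indicates cell death.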 Calls of active or inactive are those of the source. The calls were made as follows: active = growth percent below 10; inactive = the rest.

Legend:
Test in all cases: NCI-60 one-dose screen, 48 h (100 = growth as untreated, 0 = no growth, -100 = all killed)
Settings in all cases: 10 µM unless noted
T-47D breast = test system: T-47D breast
BT-549 breast = test system: BT-549 breast
MDA-MB-435 melanoma = test system: MDA-MB-435 melanoma
SW-620 colon = test system: SW-620 colon
MCF7 breast = test system: MCF7 breast
HCT-116 colon = test system: HCT-116 colon
HCC-2998 colon = test system: HCC-2998 colon
KM12 colon = test system: KM12 colon

Measured: growth

CC(=O)NC(CCc1ccc(Cl)c(Cl)c1)c1cccc(O)c(=O)c1 (stereo not drawn)
inactive: T-47D breast 17.7% | BT-549 breast 19.3% | MDA-MB-435 melanoma 21.5% | SW-620 colon 23.8% | MCF7 breast 19.3% | HCT-116 colon 15.9% | HCC-2998 colon 22.6% | KM12 colon 18.1%

CCCCCCCCCCC(=O)CCCCCCCCCC
inactive: T-47D breast 92.3% | BT-549 breast 95.3% | MDA-MB-435 melanoma 106% | SW-620 colon 104% | MCF7 breast 101% | HCT-116 colon 94.9% | HCC-2998 colon 94.4% | KM12 colon 104%

NNC(=O)c1ccccc1N
inactive: T-47D breast 103% | BT-549 breast 121% | MDA-MB-435 melanoma 114% | SW-620 colon 103% | MCF7 breast 101% | HCT-116 colon 99.3% | HCC-2998 colon 112% | KM12 colon 105%

O=C(NCc1ccco1)Nc1cccc2c(NC(=O)NCc3ccco3)cccc12
inactive: T-47D breast 69.2% [100 µM] | BT-549 breast 57.1% [100 µM] | MDA-MB-435 melanoma 40% [100 µM] | SW-620 colon 23.1% [100 µM] | MCF7 breast 60.1% [100 µM] | HCT-116 colon 15% [100 µM] | HCC-2998 colon 74.5% [100 µM] | KM12 colon 61.1% [100 µM]

Cc1ccc(N2C(=O)c3cccc4c(N)c(S(=O)(=O)O)cc(c34)C2=O)cc1
inactive: T-47D breast 112% | BT-549 breast 131% | MDA-MB-435 melanoma 115% | SW-620 colon 109% | MCF7 breast 110% | HCT-116 colon 102% | HCC-2998 colon 104% | KM12 colon 99.3%

COc1cc(C(=O)O)c(O)c(C(C)(C)C)c1
inactive: T-47D breast 103% | BT-549 breast 105% | MDA-MB-435 melanoma 104% | SW-620 colon 106% | MCF7 breast 97.4% | HCT-116 colon 101% | HCC-2998 colon 96.7% | KM12 colon 104%

Cc1ccc(S(=O)(=O)NC(=O)NCCSSCCNC(=O)NS(=O)(=O)c2ccc(C)cc2)cc1
inactive: T-47D breast 105% | BT-549 breast 125% | MDA-MB-435 melanoma 101% | SW-620 colon 98.3% | MCF7 breast 103% | HCT-116 colon 113% | HCC-2998 colon 108% | KM12 colon 113%

N#C/C(=C\NC(=S)N=Nc1c(O)[nH]c2ccccc12)c1nc2ccccc2s1
inactive: T-47D breast 71.6% | BT-549 breast 101% | MDA-MB-435 melanoma 108% | SW-620 colon 93% | MCF7 breast 76% | HCT-116 colon 92.3% | HCC-2998 colon 113% | KM12 colon 102%

CCN1CCCC(N2c3ccccc3Sc3ccccc32)C1 (stereo not drawn)
inactive: T-47D breast 95.6% | BT-549 breast 116% | MDA-MB-435 melanoma 109% | SW-620 colon 105% | MCF7 breast 105% | HCT-116 colon 90.3% | HCC-2998 colon 103% | KM12 colon 102%

NC(=O)c1cc2c3ccccc3ccn2c1-c1ccccc1
inactive: T-47D breast 88.7% | BT-549 breast 25.5% | SW-620 colon 33.7% | MCF7 breast 10.3%
active: MDA-MB-435 melanoma -13.5% | HCT-116 colon -32.6% | HCC-2998 colon -6.31% | KM12 colon 4.03%

CCN(CC)CCN1CNC(=S)NC1
inactive: T-47D breast 94.5% | BT-549 breast 102% | MDA-MB-435 melanoma 109% | SW-620 colon 107% | MCF7 breast 98.4% | HCT-116 colon 103% | HCC-2998 colon 109% | KM12 colon 98.7%

NC(CCl)=NCC12CC3CC(CC(C3)C1)C2
active: BT-549 breast 1.18% | MDA-MB-435 melanoma -3.63% | SW-620 colon 3.96% | MCF7 breast -29.1% | HCT-116 colon -69.2% | HCC-2998 colon -17.9% | KM12 colon -31.6%
inactive: T-47D breast 15.7%

O=c1n(CC2CO2)c(=O)n(CC2CO2)n1CC1CO1 (stereo not drawn)
inactive: T-47D breast 52.4% | BT-549 breast 54.4% | MDA-MB-435 melanoma 90.4% | SW-620 colon 66.3% | MCF7 breast 31% | HCT-116 colon 57.7% | HCC-2998 colon 75.2% | KM12 colon 84.4%

O=C(c1cccc(C(=O)c2ccc3c4c(cccc24)C(=O)N(c2ccccc2)C3=O)c1)c1ccc2c3c(cccc13)C(=O)N(c1ccccc1)C2=O
inactive: T-47D breast 76.3% | BT-549 breast 104% | MDA-MB-435 melanoma 107% | SW-620 colon 104% | MCF7 breast 86.8% | HCT-116 colon 93.9% | HCC-2998 colon 114% | KM12 colon 98.2%

CCNC(=O)OCCc1c2ccccc2nc2ccccc12
inactive: T-47D breast 109% | BT-549 breast 111% | MDA-MB-435 melanoma 118% | SW-620 colon 101% | MCF7 breast 89.6% | HCT-116 colon 94.1% | HCC-2998 colon 110% | KM12 colon 114%

Nc1ccc2ccccc2c1-c1c(N)ccc2ccccc12
active: MDA-MB-435 melanoma -4.5%
inactive: T-47D breast 32.2% | BT-549 breast 61.5% | SW-620 colon 24.3% | MCF7 breast 19.6% | HCT-116 colon 24.9% | HCC-2998 colon 66.3% | KM12 colon 25.7%

OCC(O)COc1ccc(Cl)cc1Cl (stereo not drawn)
inactive: T-47D breast 81.5% | BT-549 breast 101% | MDA-MB-435 melanoma 103% | SW-620 colon 114% | MCF7 breast 95.6% | HCT-116 colon 93% | HCC-2998 colon 98.3% | KM12 colon 106%

CC1(C)CCC(C)(C)NC(=S)N1
inactive: T-47D breast 98.5% | BT-549 breast 105% | MDA-MB-435 melanoma 111% | SW-620 colon 111% | MCF7 breast 103% | HCT-116 colon 98.9% | HCC-2998 colon 109% | KM12 colon 99.1%

CC(=O)N(C(C)=O)c1ccc(C)cc1
inactive: T-47D breast 102% | BT-549 breast 101% | MDA-MB-435 melanoma 111% | SW-620 colon 102% | MCF7 breast 87.6% | HCT-116 colon 117% | HCC-2998 colon 98.2% | KM12 colon 103%

CCOC(=O)/C(O)=C(\C=N\C(=S)Nc1ccc(Cl)c(Cl)c1)C(=O)OCC
inactive: T-47D breast 58.3% | BT-549 breast 100% | MDA-MB-435 melanoma 87.1% | SW-620 colon 104% | MCF7 breast 81% | HCT-116 colon 101% | HCC-2998 colon 87.9% | KM12 colon 100%

Cn1/c(=N\N=C\c2ccccc2OCCO)sc2ccccc21
inactive: T-47D breast 79.3% | BT-549 breast 102% | MDA-MB-435 melanoma 107% | SW-620 colon 109% | MCF7 breast 76.9% | HCT-116 colon 98.8% | HCC-2998 colon 110% | KM12 colon 92.2%

S=CN1CCCCC1
inactive: T-47D breast 103% | BT-549 breast 105% | MDA-MB-435 melanoma 103% | SW-620 colon 105% | MCF7 breast 96.3% | HCT-116 colon 102% | HCC-2998 colon 103% | KM12 colon 98.8%

CC(=O)/C(C)=N\OC(=O)Nc1ccccc1
inactive: T-47D breast 94.4% | BT-549 breast 101% | MDA-MB-435 melanoma 103% | SW-620 colon 107% | MCF7 breast 93.5% | HCT-116 colon 102% | HCC-2998 colon 94.7% | KM12 colon 101%

Cc1ccc(N)c(S(=O)(=O)O)c1
inactive: T-47D breast 101% | BT-549 breast 104% | MDA-MB-435 melanoma 117% | SW-620 colon 101% | MCF7 breast 98.9% | HCT-116 colon 98.1% | HCC-2998 colon 95.7% | KM12 colon 101%

CC(=O)Nc1ncc(S(=O)(=O)c2ccc([N+](=O)[O-])cc2)s1
inactive: T-47D breast 91.4% | BT-549 breast 108% | MDA-MB-435 melanoma 111% | SW-620 colon 101% | MCF7 breast 105% | HCT-116 colon 98.9% | HCC-2998 colon 128% | KM12 colon 116%

COc1cc(C(=O)NC(=S)NCc2ccncc2)cc(OC)c1OC
inactive: T-47D breast 83.2% | BT-549 breast 102% | MDA-MB-435 melanoma 104% | SW-620 colon 110% | MCF7 breast 98.3% | HCT-116 colon 97.3% | HCC-2998 colon 115% | KM12 colon 98%

c1ccc2c(NCCCN3CCN(CCCNc4c5ccccc5nc5ccccc45)CC3)c3ccccc3nc2c1
active: T-47D breast -7.72% [100 µM] | BT-549 breast -61.4% [100 µM] | MDA-MB-435 melanoma -88.4% [100 µM] | SW-620 colon -22.7% [100 µM] | MCF7 breast -56.5% [100 µM] | HCT-116 colon -49.6% [100 µM] | HCC-2998 colon -76.6% [100 µM] | KM12 colon -14.9% [100 µM]

CCCCCCCCCCCCCC/C=C\C(CC(=O)O)C(=O)O (stereo not drawn)
inactive: T-47D breast 115% | BT-549 breast 116% | MDA-MB-435 melanoma 126% | SW-620 colon 103% | MCF7 breast 105% | HCT-116 colon 103% | HCC-2998 colon 102% | KM12 colon 103%

C=C1SC(=Nc2c(C)cccc2C)N(c2nc(Cl)nc(Cl)n2)C12CCCCC2
inactive: T-47D breast 101% | BT-549 breast 91.6% | MDA-MB-435 melanoma 93.5% | SW-620 colon 112% | MCF7 breast 103% | HCT-116 colon 93.7% | HCC-2998 colon 111% | KM12 colon 103%

Cc1ccc(Cc2ccc(C)cc2)cc1
inactive: T-47D breast 101% | BT-549 breast 91.2% | MDA-MB-435 melanoma 97.5% | SW-620 colon 102% | MCF7 breast 99.4% | HCT-116 colon 107% | HCC-2998 colon 100% | KM12 colon 99.4%

C=COC(=O)C(C)(C)C
inactive: T-47D breast 93.8% | BT-549 breast 89% | MDA-MB-435 melanoma 101% | SW-620 colon 98.4% | MCF7 breast 96% | HCT-116 colon 109% | HCC-2998 colon 94.1% | KM12 colon 107%
